Laboratory results published in the supplement of paper PMC10849652.
The full data set covers some 7,900 targets. This sample favours those with a hit. About 0.6% of all pairs of compound and target were hits. Values without a mark were called inactive.

Legend:
Assay in all cases: log2 fold change, soluble protein after heating vs DMSO (PISA); higher = thermal stabilisation; K562 cells, 10 uM, 30 min; active = over 0.2 and 3.5 SD of the protein, either way, in both replicates (recomputed)
[1] = compound: C1COCCN1CCN2C3=CC=CC=C3N=C2NC(=O)C4=CC(=CC=C4)[N+](=O)[O-] [IRAK-1-4 Inhibitor I]
In short: (§1)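 Soluble protein was defined as the supernatant after 21,000xg for 90 min. It came from K562 cells at 2×10^6 cells/mL given 10 μM compound for 30 min, heated in aliquots for 3 min across 48°C-58°C, pooled, and extracted in PBS with 0.5% NP-40 at 4°C, and was quantified by TMTpro 16plex LC-MS/MS with equalised channel sums. Thermal stability against control samples, from duplicates, is reported as log2 fold change.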

[2] = compound: C=CC(=O)N1CCC[C@@H](n2nc(-c3ccc(Oc4ccccc4)cc3)c3c(N)ncnc32)C1 [ibrutinib]
In short: as §1

[3] = compound: CC(=O)c1cnc2ccc(-c3cc(Cl)c(O)c(Cl)c3)nc2c1N[C@H]1CC[C@H](CN(C)C)CC1
In short: as §1

[4] = compound: CC(C)(C)Cn1c(N)nc2ccc(-c3[nH]c(C(C)(C)C)nc3-c3ccc(F)cc3)nc21 [ralimetinib]
In short: as §1

[5] = compound: CC(C)(O)CC(=O)NCCn1ccc2ncnc(Nc3ccc(Oc4cccc(C(F)(F)F)c4)c(Cl)c3)c21
In short: as §1

[6] = compound: CC(C)C1=C2N=C(C=C(N2N=C1)NCC3=CC=CC=C3)NCCCCCCN
In short: as §1

[7] = compound: CC(C)C[C@@H](C=O)NC(=O)[C@H](CC(C)C)NC(=O)[C@H](CC(C)C)NC(=O)OCc1ccccc1
In short: as §1

[8] = compound: CC(C)N(C[C@H]1O[C@@H](n2cnc3c(N)ncnc32)[C@H](O)[C@@H]1O)[C@H]1C[C@@H](CCc2nc3cc(C(C)(C)C)ccc3[nH]2)C1 [pinometostat]
In short: as §1

[9] = compound: CC1=C(C(CC(=O)N1)C2=CC=C(C=C2)C(F)(F)F)C(=O)NC3=C(C=C4C(=C3)C=NN4)F
In short: as §1

[10] = compound: CC1=C(C2=C(C=C1)C(=O)C3=CC=CC=C3N2CCCN)C
In short: as §1

[11] = compound: CC1=C(C=C(C=C1)NC(=O)C2=CC(=CC=C2)C(C)(C)C#N)NC3=CC4=C(C=C3)N=CN(C4=O)C
In short: as §1

[12] = compound: CC1=C(C=C(C=C1)NC(=O)C2=CC(=CC=C2)N(C)C)NC(=O)C3=CC=C(C=C3)O
In short: as §1

[13] = compound: CC1=CC=C(C=C1)SC2=C3C=C(SC3=CN=C2)C(=O)N
In short: as §1

[14] = compound: CC1=NC(=CC=C1)C2=C(N=C(N2)C(C)(C)C)C3=CC4=NC=CN=C4C=C3
In short: as §1

[15] = compound: CCCCN(Cc1ccc(C(=O)NO)cc1)C(=O)Nc1ccccc1 [Nexturastat A]
In short: as §1

[16] = compound: CCCS(=O)(=O)Nc1ccc(F)c(C(=O)c2c[nH]c3ncc(-c4ccc(Cl)cc4)cc23)c1F [vemurafenib]
In short: as §1

[17] = compound: CCCS(=O)(=O)Nc1ccc(F)c(C(=O)c2c[nH]c3ncc(Cl)cc23)c1F
In short: as §1

[18] = compound: CCCc1cc(C)[nH]c(=O)c1CNC(=O)c1cc(-c2ccnc(N3CCN(C)CC3)c2)cc2c1cnn2C(C)C
In short: as §1

[19] = compound: CCN(CC)Cc1ccc2cc(COC(=O)Nc3ccc(C(=O)NO)cc3)ccc2c1 [givinostat]
In short: as §1

[20] = compound: CCN(CCCOc1ccc2c(Nc3cc(CC(=O)Nc4cccc(F)c4)[nH]n3)ncnc2c1)CCOP(=O)(O)O [barasertib]
In short: as §1

Sequence of UniProt Q6P6C2 (Q6P6C2 whole entry, looked up): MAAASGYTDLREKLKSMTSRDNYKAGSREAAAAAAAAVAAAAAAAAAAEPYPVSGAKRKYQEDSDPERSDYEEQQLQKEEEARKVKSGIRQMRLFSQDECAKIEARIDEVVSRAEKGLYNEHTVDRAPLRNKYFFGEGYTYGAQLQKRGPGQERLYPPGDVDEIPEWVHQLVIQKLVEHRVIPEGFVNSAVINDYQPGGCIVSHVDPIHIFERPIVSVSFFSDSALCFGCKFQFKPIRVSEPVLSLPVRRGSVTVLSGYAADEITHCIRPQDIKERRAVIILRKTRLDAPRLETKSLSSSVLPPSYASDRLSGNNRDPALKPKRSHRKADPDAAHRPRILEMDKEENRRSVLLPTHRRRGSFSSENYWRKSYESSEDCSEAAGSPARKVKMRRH
Sequence of UniProt Q86WA6 (Q86WA6 whole entry, looked up): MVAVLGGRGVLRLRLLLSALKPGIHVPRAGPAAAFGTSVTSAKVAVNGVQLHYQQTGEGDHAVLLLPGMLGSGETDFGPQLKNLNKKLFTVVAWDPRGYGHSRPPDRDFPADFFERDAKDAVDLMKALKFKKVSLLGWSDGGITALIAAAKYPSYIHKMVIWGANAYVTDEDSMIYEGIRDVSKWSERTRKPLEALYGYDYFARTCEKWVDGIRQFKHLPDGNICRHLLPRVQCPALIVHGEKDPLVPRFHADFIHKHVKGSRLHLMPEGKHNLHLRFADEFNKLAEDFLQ
Sequence of UniProt P54886 (P54886 whole entry, looked up): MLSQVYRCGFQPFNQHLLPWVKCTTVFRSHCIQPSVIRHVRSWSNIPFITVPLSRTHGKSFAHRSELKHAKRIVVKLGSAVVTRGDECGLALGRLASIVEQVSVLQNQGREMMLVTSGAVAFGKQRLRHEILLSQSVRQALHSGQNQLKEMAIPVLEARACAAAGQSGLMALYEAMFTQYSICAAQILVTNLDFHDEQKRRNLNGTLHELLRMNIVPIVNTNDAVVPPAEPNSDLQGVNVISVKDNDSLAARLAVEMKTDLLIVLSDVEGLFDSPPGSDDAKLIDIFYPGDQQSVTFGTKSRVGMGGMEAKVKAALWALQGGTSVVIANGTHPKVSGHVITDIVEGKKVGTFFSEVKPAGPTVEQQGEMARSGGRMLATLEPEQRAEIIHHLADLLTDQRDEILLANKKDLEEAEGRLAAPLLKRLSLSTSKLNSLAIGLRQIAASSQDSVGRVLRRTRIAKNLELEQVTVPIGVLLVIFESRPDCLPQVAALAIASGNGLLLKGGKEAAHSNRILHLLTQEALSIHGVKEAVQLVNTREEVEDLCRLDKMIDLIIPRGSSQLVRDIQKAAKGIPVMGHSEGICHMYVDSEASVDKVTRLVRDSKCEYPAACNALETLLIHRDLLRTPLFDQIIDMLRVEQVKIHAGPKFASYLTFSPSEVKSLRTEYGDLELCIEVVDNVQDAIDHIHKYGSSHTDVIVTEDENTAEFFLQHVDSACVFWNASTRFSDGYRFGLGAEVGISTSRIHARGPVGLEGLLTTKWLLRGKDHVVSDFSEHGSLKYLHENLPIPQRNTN
Sequence of UniProt P15291 (P15291 whole entry, looked up): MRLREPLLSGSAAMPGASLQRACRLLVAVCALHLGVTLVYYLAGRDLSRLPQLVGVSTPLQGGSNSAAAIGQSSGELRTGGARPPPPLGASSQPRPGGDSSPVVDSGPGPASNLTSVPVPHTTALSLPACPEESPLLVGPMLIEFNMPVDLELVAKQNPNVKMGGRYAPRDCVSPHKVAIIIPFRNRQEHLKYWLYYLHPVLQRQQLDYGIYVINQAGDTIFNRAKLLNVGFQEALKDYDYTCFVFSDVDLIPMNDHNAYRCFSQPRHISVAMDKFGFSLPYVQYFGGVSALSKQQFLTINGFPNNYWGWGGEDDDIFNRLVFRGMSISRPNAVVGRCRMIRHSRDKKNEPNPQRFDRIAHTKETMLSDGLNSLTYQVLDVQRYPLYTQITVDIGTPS
Sequence of UniProt P36405 (P36405 whole entry, looked up): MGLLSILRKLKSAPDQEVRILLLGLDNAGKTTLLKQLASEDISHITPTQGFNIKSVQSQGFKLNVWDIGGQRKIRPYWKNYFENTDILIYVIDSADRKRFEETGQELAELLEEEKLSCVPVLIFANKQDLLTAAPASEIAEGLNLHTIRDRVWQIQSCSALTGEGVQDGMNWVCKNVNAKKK
Sequence of UniProt P31749 (P31749 whole entry, looked up): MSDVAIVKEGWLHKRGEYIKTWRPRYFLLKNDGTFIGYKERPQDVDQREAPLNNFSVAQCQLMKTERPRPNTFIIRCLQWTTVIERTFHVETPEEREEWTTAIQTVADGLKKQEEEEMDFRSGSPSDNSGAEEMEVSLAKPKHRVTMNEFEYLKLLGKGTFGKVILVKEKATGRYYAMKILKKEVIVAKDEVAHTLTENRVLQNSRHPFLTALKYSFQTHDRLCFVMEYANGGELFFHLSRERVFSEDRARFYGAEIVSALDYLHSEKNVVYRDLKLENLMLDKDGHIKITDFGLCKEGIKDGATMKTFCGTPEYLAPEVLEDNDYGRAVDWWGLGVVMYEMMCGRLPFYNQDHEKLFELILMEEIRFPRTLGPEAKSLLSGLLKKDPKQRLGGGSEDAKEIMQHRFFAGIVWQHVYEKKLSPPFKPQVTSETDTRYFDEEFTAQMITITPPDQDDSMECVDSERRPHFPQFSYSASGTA
Sequence of UniProt P30043 (P30043 whole entry, looked up): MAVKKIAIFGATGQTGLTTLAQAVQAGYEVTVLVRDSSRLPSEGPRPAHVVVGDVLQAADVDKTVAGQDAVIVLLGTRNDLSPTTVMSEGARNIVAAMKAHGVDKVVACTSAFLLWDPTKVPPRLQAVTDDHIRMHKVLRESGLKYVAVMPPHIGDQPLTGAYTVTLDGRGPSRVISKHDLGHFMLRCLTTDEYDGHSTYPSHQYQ
Sequence of UniProt Q9UQB8 (Q9UQB8 whole entry, looked up): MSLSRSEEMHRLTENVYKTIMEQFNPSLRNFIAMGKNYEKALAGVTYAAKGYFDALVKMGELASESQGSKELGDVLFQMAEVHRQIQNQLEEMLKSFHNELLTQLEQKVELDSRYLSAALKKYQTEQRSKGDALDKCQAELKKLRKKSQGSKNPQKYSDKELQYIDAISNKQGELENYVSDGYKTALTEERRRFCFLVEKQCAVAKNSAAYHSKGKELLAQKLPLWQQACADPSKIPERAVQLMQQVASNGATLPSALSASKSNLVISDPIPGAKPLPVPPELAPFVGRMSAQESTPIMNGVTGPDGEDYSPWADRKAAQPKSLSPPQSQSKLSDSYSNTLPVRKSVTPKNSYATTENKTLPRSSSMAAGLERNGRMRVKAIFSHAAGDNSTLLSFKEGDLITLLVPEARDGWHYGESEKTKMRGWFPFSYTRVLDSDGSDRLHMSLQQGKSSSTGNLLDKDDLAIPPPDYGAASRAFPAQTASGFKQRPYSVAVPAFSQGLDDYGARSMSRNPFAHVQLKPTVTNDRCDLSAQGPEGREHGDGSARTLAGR
Sequence of UniProt Q16864 (Q16864 whole entry, looked up): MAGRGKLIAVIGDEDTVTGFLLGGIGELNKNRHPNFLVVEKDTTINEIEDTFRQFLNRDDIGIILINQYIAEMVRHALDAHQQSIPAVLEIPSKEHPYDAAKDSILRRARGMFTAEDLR
Sequence of UniProt Q92560 (Q92560 whole entry, looked up): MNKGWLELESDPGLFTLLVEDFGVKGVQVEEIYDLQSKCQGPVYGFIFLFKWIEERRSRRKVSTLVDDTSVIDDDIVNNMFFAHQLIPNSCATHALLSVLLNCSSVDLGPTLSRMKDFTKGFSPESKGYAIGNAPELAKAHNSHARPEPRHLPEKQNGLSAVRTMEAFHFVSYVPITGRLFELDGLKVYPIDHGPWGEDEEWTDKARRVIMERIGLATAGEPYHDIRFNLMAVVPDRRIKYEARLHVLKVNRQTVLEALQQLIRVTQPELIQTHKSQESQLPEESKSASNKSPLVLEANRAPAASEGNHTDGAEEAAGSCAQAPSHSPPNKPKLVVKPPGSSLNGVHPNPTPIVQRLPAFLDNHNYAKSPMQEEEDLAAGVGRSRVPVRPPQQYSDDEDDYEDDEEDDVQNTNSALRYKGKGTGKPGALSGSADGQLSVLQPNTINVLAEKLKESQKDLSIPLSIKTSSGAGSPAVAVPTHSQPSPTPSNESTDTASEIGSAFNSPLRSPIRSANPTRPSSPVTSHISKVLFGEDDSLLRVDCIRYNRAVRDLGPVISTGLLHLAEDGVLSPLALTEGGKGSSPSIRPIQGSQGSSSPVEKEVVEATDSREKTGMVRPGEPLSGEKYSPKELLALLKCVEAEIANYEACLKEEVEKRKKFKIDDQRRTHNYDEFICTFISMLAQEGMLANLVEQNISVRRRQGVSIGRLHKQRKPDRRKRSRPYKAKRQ
Sequence of UniProt Q9BR61 (Q9BR61 whole entry, looked up): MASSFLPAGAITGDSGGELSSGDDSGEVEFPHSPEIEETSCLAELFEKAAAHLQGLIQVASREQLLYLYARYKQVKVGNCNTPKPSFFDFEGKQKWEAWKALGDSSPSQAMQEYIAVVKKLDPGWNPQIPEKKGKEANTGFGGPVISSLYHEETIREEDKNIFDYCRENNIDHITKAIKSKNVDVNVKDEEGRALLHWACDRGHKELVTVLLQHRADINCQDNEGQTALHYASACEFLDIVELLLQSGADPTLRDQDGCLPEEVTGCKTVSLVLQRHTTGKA
Sequence of UniProt Q8N6S5 (Q8N6S5 whole entry, looked up): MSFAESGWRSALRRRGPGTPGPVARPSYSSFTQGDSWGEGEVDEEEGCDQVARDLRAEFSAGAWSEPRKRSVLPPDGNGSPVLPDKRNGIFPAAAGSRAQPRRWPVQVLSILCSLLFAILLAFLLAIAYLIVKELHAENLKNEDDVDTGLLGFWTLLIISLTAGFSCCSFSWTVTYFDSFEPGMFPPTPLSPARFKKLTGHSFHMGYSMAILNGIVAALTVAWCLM
Sequence of UniProt Q10589 (Q10589 whole entry, looked up): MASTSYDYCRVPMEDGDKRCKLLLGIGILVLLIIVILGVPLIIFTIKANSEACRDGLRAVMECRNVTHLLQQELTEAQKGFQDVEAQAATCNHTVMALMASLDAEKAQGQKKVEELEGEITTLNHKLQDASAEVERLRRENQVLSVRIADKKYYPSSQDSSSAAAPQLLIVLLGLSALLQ

Row | Target | log2 fold change [1] | log2 fold change [2] | log2 fold change [3] | log2 fold change [4] | log2 fold change [5] | log2 fold change [6] | log2 fold change [7] | log2 fold change [8] | log2 fold change [9] | log2 fold change [10] | log2 fold change [11] | log2 fold change [12] | log2 fold change [13] | log2 fold change [14] | log2 fold change [15] | log2 fold change [16] | log2 fold change [17] | log2 fold change [18] | log2 fold change [19] | log2 fold change [20]
1 | ARL6IP6 (UniProt Q8N6S5) | 0.12 | 0.056 | 0.168 | 0.413 (active) | 0 | -0.049 | -0.199 | 0.069 | -0.014 | 0.02 | -0.112 | -0.038 | 0.009 | -0.071 | 0.106 | 0 | 0.049 | 0.034 | 0.099 | -0.048
2 | B4GALT1 (UniProt P15291) | 0.034 | -0.057 | -0.019 | 0.094 | 0.094 | -0.294 (active) | 0.017 | -0.051 | 0.006 | -0.03 | -0.009 | -0.027 | 0.002 | -0.05 | -0.022 | 0.035 | 0.012 | -0.044 | -0.113 | -0.01
3 | BPHL (UniProt Q86WA6) | 0.009 | -0.062 | -0.034 | -0.045 | -0.023 | 0.123 | 0.071 | 0.061 | 0.016 | -0.244 | -0.037 | -0.031 | -0.058 | 0.017 | -0.205 | 0.004 | -0.062 | 0.057 | 0.023 | -0.006
4 | AKT1 (UniProt P31749) | -0.014 | -0.244 | 0.03 | -0.023 | 0.01 | -0.141 | 0.07 | -0.051 | -0.161 | -0.038 | 0.118 | -0.105 | -0.035 | 0.019 | 0.145 | -0.227 | 0.008 | 0.049 | 0.133 | -0.03
5 | ACTR1B (UniProt P42025) | 0.066 | 0.003 | -0.041 | 0.07 | -0.065 | 0.042 | -0.071 | 0.003 | -0.099 | -0.013 | -0.056 | -0.124 | 0.001 | -0.003 | -0.134 | -0.029 | -0.022 | -0.009 | 0.006 | 0.031
6 | ACBD6 (UniProt Q9BR61) | -0.072 | 0.009 | 0.477 (active) | -0.169 | -0.068 | 0.173 | 0.159 | 0.008 | 0.023 | 0.074 | 0.039 | -0.04 | 0.139 | 0.067 | 0.28 | 0.029 | 0.022 | 0.127 | -0.011 | 0.018
7 | ALDH18A1 (UniProt P54886) | 0 | -0.098 | 0 | -0.057 | -0.497 (active) | -0.269 | 0 | -0.053 | -0.059 | 0.184 | -0.179 | 0.002 | -0.04 | 0.101 | 0.035 | 0.068 | 0.057 | -0.137 | 0.141 | 0.214
8 | ALKBH5 (UniProt Q6P6C2) | 0.015 | 0.05 | 0.053 | 0.049 | 0.025 | 0.198 | -0.016 | -0.013 | 0.029 | 0.086 | -0.12 | -0.017 | -0.046 | -0.031 | -0.068 | -0.071 | -0.09 | 0.162 | 0.092 | -0.023
9 | BAP1 (UniProt Q92560) | -0.038 | -0.056 | -0.125 | 0.06 | -0.014 | -0.217 | 0.048 | 0.163 | -0.116 | -0.17 | -0.067 | -0.088 | -0.149 | -0.058 | 0.403 (active) | -0.089 | -0.055 | 0.085 | 0.495 (active) | -0.019
10 | BST2 (UniProt Q10589) | -0.004 | 0 | -0.109 | 0.033 | 0.025 | -0.108 | 0.12 | -0.006 | 0.026 | 0.017 | 0.059 | 0.014 | -0.003 | -0.011 | 0.023 | 0 | -0.029 | -0.095 | 0.053 | -0.097
11 | BAIAP2 (UniProt Q9UQB8) | -0.016 | -0.032 | -0.265 (active) | -0.034 | -0.033 | -0.056 | 0.062 | 0 | 0.001 | 0.041 | -0.019 | 0.01 | 0.007 | -0.012 | 0.041 | 0.021 | 0.068 | 0.048 | 0.029 | 0.048
12 | BLVRB (UniProt P30043) | 0.075 | 0.037 | 0.154 | 0.056 | -0.019 | -0.048 | -0.037 | -0.005 | -0.046 | 0.059 | 0.094 | -0.023 | -0.025 | 0.027 | -0.014 | 0.069 | 0.063 | 0.037 | 0.03 | 0.025
13 | ATP6V1F isoform 2 (UniProt Q16864) | 0.053 | -0.003 | -0.189 | -0.054 | -0.132 | -0.024 | -0.059 | -0.009 | 0.039 | 0.253 | -0.139 | 0.034 | 0.011 | 0.06 | 0.146 | 0.123 | -0.055 | 0.038 | -0.044 | 0.072
14 | AARS2 (UniProt Q5JTZ9) | 0 | -0.025 | -0.025 | -0.011 | -0.099 | -0.15 | -0.013 | 0.006 | 0.002 | 0.048 | -0.003 | -0.047 | 0.017 | 0.079 | -0.015 | 0.045 | 0.04 | 0.049 | 0.05 | 0.058
15 | ARL3 (UniProt P36405) | 0.049 | -0.01 | -0.033 | -0.042 | -0.034 | 0.065 | -0.057 | -0.029 | 0.002 | 0.017 | -0.016 | 0.018 | 0.016 | 0.025 | -0.063 | 0.002 | 0.059 | -0.033 | 0.005 | -0.022
16 | BRIX1 (UniProt Q8TDN6) | -0.1 | -0.011 | 0.021 | 0.133 | 0.091 | 0.137 | 0.041 | 0.361 | -0.051 | -1.43 (active) | 0.038 | -0.061 | -0.09 | -0.134 | 0.37 | -0.11 | 0.008 | 0.159 | 0.15 | -0.197
